# Vc quorum ag-1 – inducers of Vibrio cholerae quorum light production without autoinducers, primary screen, BH1578 luxS cqsA deficient, single point | V. cholerae BH1578 lux reporter, luminescence, 6 h | activation, % at 18.7 µM | 350,000 compounds, 0.16% hits | AID 588436, 2011; in the data active means activation mostly above about 9.7%, no sharp cut-off
# RN4220 kill – growth inhibition of S. aureus RN4220, primary screen, OD600 | 16 h | inhibition, % (concentration not given with the values) | 330,000 compounds, 0.33% hits; in the data active means inhibition above about 85%
# ugtP null kill – growth inhibition of ugtP-null S. aureus, primary screen, RN4220 ugtP deletion, OD600. growth inhibition, % (no concentration beside the values). 330,000 compounds, 0.54% hits. 16 h; in the data active means growth inhibition above about 68%
# TcdB GH inh – TcdB glycohydrolase inhibitors, primary screen, biochemical, single point, plate reader; Toxin B (Clostridioides difficile), P18177; TcdB glycohydrolase enzymatic assay; inhibition, % at 9.99 µM; 350,000 compounds, 0.24% hits; in the data active means inhibition above about 10%
# Vc quorum ag-2 – V. cholerae lux activation without autoinducers – BH1578 luxS cqsA deficient, cherry-pick, plate reader, dose response. shares compounds with Vc quorum ag-1. AID 602243, 2012. activation, % at 50 µM. V. cholerae BH1578 lux reporter, luminescence, 6 h. 620 tested, under 10 active; call rule not given here
# HeLa tox – HeLa cell cytotoxicity, dose response, cytotoxicity control, 24 h, dry powder; shares compounds with Vc quorum ag-1; HeLa viability, CellTiter-Glo ATP luminescence; activity change, negative = cytotoxicity, % at 35 µM; 25 tested, under 10 active; AID 624140, 2012;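 active means signal drop with fitted half-maximal concentration at or below twice the highest valid dose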
# A number is an active result; – = inactive; · = not tested or not shown. This is a sample that favours compounds with a hit; in the whole collection about 0.67% have one here.
SMILES,Vc quorum ag-1,RN4220 kill,ugtP null kill,TcdB GH inh,Vc quorum ag-2,others
Cc1ccc(C2(C)NC(=O)N(CC(=O)NCCC3=CCCCC3)C2=O)cc1 (stereo not given),228,–,–,·,–,
Cc1ccc(S(=O)(=O)NN=Cc2ccccc2O)cc1[N+](=O)[O-],·,–,–,·,·,
COc1ccc(C=NNc2nc(-c3ccc(Cl)cc3)cc(C(F)(F)F)n2)c(OC)c1,·,–,–,·,·,
Clc1ccc(-c2cnc(Oc3ccccc3)nc2)cc1,–,–,–,·,·,
O=C(O)CC1c2ccccc2S(=O)(=O)N1C1CCCCC1 (stereo not given),·,–,–,·,·,
Cc1cc(C)c(OCC(O)CN2CCN(C(=O)c3ccccc3)CC2)c(C)c1 (stereo not given),–,–,–,–,·,
O=Cc1ccccc1OS(=O)(=O)c1ccccc1,–,–,–,·,·,
COc1cc(NC(=O)c2ccccc2)c(OC)cc1NC(=O)CN1C(=O)N(C)C2(CCCCC2)C1=O,–,–,–,–,–,
CN(C(=O)Cn1cc(C(F)(F)F)cc(Cl)c1=O)C1CCS(=O)(=O)C1 (stereo not given),–,–,–,–,–,
CC(=NNc1ccc([N+](=O)[O-])cc1)c1ccc(C#N)cc1,·,–,–,·,·,
COc1ccc(Cl)cc1NC(=O)COC(=O)c1ccc(C)o1,·,–,–,–,–,HeLa tox=–
Oc1ccc(-c2cn3c(n2)SCC3)cc1,17,–,–,·,–,
O=c1cc(NCc2ccccc2)c2ccccc2o1,–,–,–,·,·,
Cc1oc2ccc(OC(=O)N(C)C)cc2c1C(=O)OC(C)C,·,–,–,·,·,
CCOC(=O)C1=C(C)NC(SC)=NC1c1ccc(OC)cc1 (stereo not given),–,–,–,·,–,
CCOC(=O)C1CCN(C(=O)C2c3ccccc3C(=O)N(C)C2c2ccc(OC)cc2)CC1 (stereo not given),17,–,–,·,–,
Cc1ccc(C(=O)O)cc1N1C(=O)c2cccc3c([N+](=O)[O-])ccc(c23)C1=O,–,·,·,–,·,
c1ccc(-c2ccc(CN3Cc4ccccc4-n4nncc4C3)cc2)cc1,249,·,·,–,–,
CC(C)=CCCC1=CCC(/C=N/NC(N)=O)C(C)C1 (stereo not given),–,·,·,–,·,
O=C(Nc1nc(-c2cccs2)c(C(=O)C(F)(F)F)s1)c1ccco1,–,–,–,–,·,
Cc1ccc(C=NNC(=O)c2ccc(-c3ccccc3)cc2)o1,·,–,–,·,·,
C[C@@H]1CN([C@@H](C)CO)C(=O)c2cccc(N(C)C)c2O[C@H]1CN(C)C(=O)Nc1ccc(C(F)(F)F)cc1,·,·,·,–,·,
Cn1c(=O)oc2cc(S(=O)(=O)N3CCN(c4ccc(F)cc4)CC3)ccc21,97,–,–,·,–,
O=C(Nc1ccc(-c2cn3ccsc3n2)cc1)c1ccc(F)c(S(=O)(=O)N2CCOCC2)c1,–,–,–,·,–,
CC(=O)c1cccc(NC(=O)CSc2nc(=O)n(CCCN3CCOCC3)c3c2CCC3)c1,31,–,–,–,–,
SMILES,Vc quorum ag-1,RN4220 kill,ugtP null kill,TcdB GH inh,Vc quorum ag-2,others
CC(=O)Nc1sc2c(c1C#N)CCC(C)C2 (stereo not given),–,–,–,–,·,
Clc1ccc2c(N/N=C/c3ccccc3Br)ccnc2c1,–,·,·,–,·,
CO[C@@]12[C@@H]3N[C@@H]3CN1C1=C(C(=O)C(N)=C(C)C1=O)[C@@H]2COC(N)=O,–,·,·,–,·,
C#CCOCCOCCOCCNc1nc(N2CCN(C(=O)CCCCCCCCCCNC(=O)C(CO)n3cc(CCCSC)nn3)CC2)nc(N2CCN(C(=O)CCCCCCCCCCNC(=O)C(CCCCN)n3cc(CCO)nn3)CC2)n1 (stereo not given),·,–,–,·,·,
O=C(NN=Cc1cc2c(cc1Br)OCO2)c1cccnc1,·,–,–,·,·,
O=C(c1cn(-c2ccccc2)nc1-c1cccs1)N1CCOCC1,25,–,–,·,–,
COc1ccccc1NC(=O)COC(=O)c1cc2ccccc2s1,·,·,·,·,·,HeLa tox=–
CCOC(=O)C=Cc1ccc2oc3ccccc3c(=O)c2c1,·,–,–,·,·,
c1ccc(C[n+]2csc3ccccc32)cc1,–,–,–,–,·,
CN(C)C=Nc1ncn(-c2ncc(C(F)(F)F)cc2Cl)n1,·,–,–,·,·,
COc1cccc(S(=O)(=O)NCc2ccc(C(=O)Nc3ccc(Cl)c(Cl)c3)cc2)c1,–,–,–,·,·,
CSc1ccc(C=NNC(=O)CN2CCN(Cc3ccc(C)cc3)CC2)cc1,·,–,–,·,·,
C[C@H](CO)N1C[C@H](C)[C@@H](CN(C)S(=O)(=O)c2ccccc2)Oc2c(NC(=O)Nc3ccc4c(c3)OCO4)cccc2C1=O,109,–,–,–,–,
Clc1ccc(-c2cc(COc3ccc4ccccc4c3)no2)cc1,–,–,–,·,–,
Cc1ccc2[nH]c3c(=O)n(N)c(=O)[nH]c3c2c1,–,–,–,–,·,
Cc1nc2cc(C(=O)OCC(=O)NC34CC5CC(CC(C5)C3)C4)ccc2n1-c1ccccc1,–,–,–,·,·,
Clc1ccc(SCc2cc(-c3ccccc3)on2)cc1,–,–,–,·,·,
COc1ccc(C(=O)COC(=O)c2cccc(-n3cnnn3)c2)c(OC)c1,–,–,–,–,–,
CCCn1nnnc1SCC(=O)c1ccc2c(c1)OCCO2,65,–,–,·,–,
CCC(=O)c1coc2ccc(O)cc12,25,–,–,·,–,
CCN(CC1COc2ccccc2O1)C(=S)Nc1ccccc1 (stereo not given),–,–,–,·,–,
CCOC(=O)Nc1ccc(S(=O)(=O)Nc2cc(C)nc(C)n2)cc1,–,–,–,·,–,
COc1cccc2c1C1CN(CCCCn3c(=O)[nH]c4c(sc5ncc(-c6ccccc6)nc54)c3=O)CC1CO2 (stereo not given),·,–,–,·,·,
Cc1ccc(C)n1-c1sc2c(c1C#N)CCC(C)C2 (stereo not given),–,–,–,·,–,
COc1ccc(-c2nc(N)ncc2Oc2ccccc2Br)c(O)c1,36,–,–,·,–,
SMILES,Vc quorum ag-1,RN4220 kill,ugtP null kill,TcdB GH inh,Vc quorum ag-2,others
CN(C)c1ccc(C=c2sc3n(c2=O)CCCN=3)cc1,·,–,–,·,·,
Cc1ccc(Oc2nccc(-c3ccc(Cl)cc3)n2)cc1,–,–,–,·,–,
COc1ccccc1NC(=O)COC(=O)c1ccc(C)cc1,·,·,·,·,·,HeLa tox=–
Cc1ccsc1C=NNc1nc(Cl)c(Cl)cc1Cl,·,–,–,·,·,
CC(C)NC(=O)c1cnc(Sc2ncc(C(F)(F)F)cc2Cl)n1C,–,–,–,·,–,
COc1c(C)cccc1C(=O)Nc1ccc(OCC(=O)N2CCOCC2)cc1C,–,–,–,–,–,
COc1ccccc1C(=O)NC(=S)Nc1ccc(N2CCCC2)cc1,–,–,–,–,·,
COc1ccc(CC(=O)N2CCC(Nc3nc4ccccc4n3Cc3ccc(F)cc3)CC2)cc1,15,–,–,·,–,

# High-throughput results (PubChem)
